These results are taken from PubChem BioAssay.

For test [1], the system named is Wnt5a (protein binding on small-molecule microarray). In words: small molecules binding Wnt5a protein – biophysical, small-molecule microarray, 635/667 nm fluorescence, primary screen (AID 1142).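 Note: fluorescence read at 667 nm with signal to noise per printed feature.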 The note with it: 635 nm fluorescence, higher = more signal.
The nature of test [2]: ATP-based viability of Huh7 replicon cells – cell-based, CellTiter-Glo luminescence, basal, 48 h, cytotoxicity control for HCV replication inhibitor project, primary screen (AID 1143).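 Note: Huh7 hepatoma cells carrying a hepatitis C replication reporter with no stimulus; test concentration not given here.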 The note with it: higher = more signal, called active from +8 up or from −8 down.
Test [3] can be described thus: Pseudomonas biofilm growth suppression – PAO1 strain, BacTiter-Glo luminescence, LB-PBS, primary screen (AID 1144). The note with it: P. aeruginosa PAO1 biofilm, 12 h, higher = more signal.
Test [4] in a line: basal CRE-LacZ reporter activity in PC12 – cell-based, unstimulated, primary screen (AID 1145). The note with it: no forskolin, luminescence, 4.5 h, higher = more signal, called active from +8 up or from −8 down.
The nature of test [5]: forskolin-driven CRE-LacZ activity in PC12 – cell-based, CRE-LacZ reporter, forskolin-stimulated, primary screen (AID 1146).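 Note: PC12 cells with 6xCRE LacZ reporter stimulated by forskolin 10 µM; beta-galactosidase reporter signal reflecting CREB driven transcription.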 The note with it: luminescence, 4.5 h, higher = more signal, called active from +8 up or from −8 down.
Test [6] deals with Streptavidin (Streptomyces avidinii) (UniProt P22629). Description: compounds binding control protein streptavidin – biophysical, small-molecule microarray, 635/667 nm fluorescence, artefact control for SMM compound annotation, primary screen (AID 1147).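 Note: signal reflects streptavidin binding to arrayed compounds as a control protein.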 The note with it: higher = more signal.
Streptavidin (Streptomyces avidinii), sequence (P22629 whole entry, looked up): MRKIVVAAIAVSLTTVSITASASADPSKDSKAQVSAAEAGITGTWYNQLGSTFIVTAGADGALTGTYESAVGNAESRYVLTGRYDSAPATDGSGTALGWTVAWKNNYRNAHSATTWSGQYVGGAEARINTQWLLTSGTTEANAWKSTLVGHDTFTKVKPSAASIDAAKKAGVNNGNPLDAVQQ
Test [7] is described as follows: probe aInhba binding on compound microarray – biochemical, small-molecule microarray, 635/667 nm fluorescence, primary screen (AID 1148).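 Note: score merges 667nm spot fluorescence with signal-to-noise for antibody binding to printed compounds.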 The note with it: higher = more signal.
The target of test [8] is Torsin-1A (Homo sapiens) (UniProt O14656). In words: TOR1A wild-type binding on microarray – cell lysate, small-molecule microarray, lysate, 635/667 nm, primary screen (AID 1149). The note with it: COS7 hTOR1A-WT lysate, 635 nm fluorescence, higher = more signal.
Torsin-1A (Homo sapiens), sequence (O14656 whole entry, looked up): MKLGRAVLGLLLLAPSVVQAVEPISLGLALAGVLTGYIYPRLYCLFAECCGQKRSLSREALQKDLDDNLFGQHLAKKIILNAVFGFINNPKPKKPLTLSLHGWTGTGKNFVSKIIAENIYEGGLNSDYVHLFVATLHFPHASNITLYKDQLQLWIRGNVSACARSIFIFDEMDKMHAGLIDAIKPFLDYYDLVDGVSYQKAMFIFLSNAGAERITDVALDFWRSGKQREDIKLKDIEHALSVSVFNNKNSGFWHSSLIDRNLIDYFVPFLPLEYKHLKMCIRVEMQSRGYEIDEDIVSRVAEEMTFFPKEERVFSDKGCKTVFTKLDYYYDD
Test [9] shares this target. Description: torsin A mutant lysate binding on microarrays – cell lysate, small-molecule microarray, COS7 lysate, 635/667 nm fluorescence, primary screen (AID 1150).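 Note: score pools 667 nm emission and signal to noise measuring lysate protein binding.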 The note with it: COS7 hTOR1A mutant lysate, 635 nm fluorescence, higher = more signal.
Test [10] relates to Sonic hedgehog protein (Shh). In words: Sonic hedgehog microarray binding compounds – biochemical, small-molecule microarray, 635/667 nm fluorescence, primary screen (AID 1151).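 Note: Shh protein binding to compounds spotted on small-molecule microarray slides; score combines spot fluorescence intensity with signal-to-noise across triplicate slides.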 The note with it: 635 nm fluorescence, higher = more signal.
Test [11] can be described thus: optical density shifts of acrAB sulA E. coli – strain DRC41, OD650, 48 h, E. coli filamentation inducer project, primary screen (AID 1152).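 Note: E. coli MC1000 strain DRC41 lacking acrAB efflux pump and sulA.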 The note with it: higher = more signal, called active from +8 up or from −8 down.
Test [12] in a line: probe aLefty1 binding on compound microarray – biochemical, small-molecule microarray, 635/667 nm fluorescence, primary screen (AID 1153).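 Note: score merges spot fluorescence with signal-to-noise ratio from the scanned slide images.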 The note with it: higher = more signal.
A short description of test [13]: plasmodial surface anion channel blockers, osmotic lysis – cell-based, P. falciparum Indochina, OD700, 1 h, primary screen (AID 1154). The note with it: P. falciparum Indochina infected RBC osmotic lysis, higher = more signal, called active from +8 up or from −8 down.
The nature of test [14]: plasmodial surface anion channel blockers, osmotic lysis – cell-based, P. falciparum Indochina, OD700, 2 h, primary screen (AID 1155).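 Note: lysis reports solute entry through the parasite surface anion channel PSAC.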 The note with it: P. falciparum Indochina infected erythrocytes, higher = more signal, called active from +8 up or from −8 down.
The nature of test [15]: changes in parasitized red cell lysis, either direction – P. falciparum Indochina, OD700, 3 h, PSAC antagonist project, primary screen (AID 1156). The note with it: P. falciparum-infected erythrocytes, osmotic lysis, higher = more signal, called active from +8 up or from −8 down.
A short description of test [16]: plasmodial surface anion channel blockers, osmotic lysis – cell-based, P. falciparum Indochina, OD700, 18 h, primary screen (AID 1157). The note with it: P. falciparum Indochina infected erythrocytes, osmotic lysis OD700, 18 h; higher = more signal, called active from +8 up or from −8 down.
The nature of test [17]: S6 kinase pathway phospho-S6 level changes – cell-based, A549, cytoblot, luminescence, serum-stimulated, primary screen (AID 1158).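 Note: serum-stimulated A549 lung adenocarcinoma cells; signal is phosphorylated S6 detected by cytoblot immunostaining with HRP secondary.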 The note with it: 5 h, higher = more signal.
The target of test [18] is NADPH oxidase 2 (Homo sapiens) (UniProt P04839). Description: compounds shifting NOX2 Amplex Red fluorescence – cell-based, HEK293-NOX2, PMA-stimulated, NOX inhibitor project, primary screen (AID 1159). Note: test concentration not given here. The note with it: 45 min, higher = more signal, called active from +8 up or from −8 down.
NADPH oxidase 2 (Homo sapiens), sequence (P04839 whole entry, looked up): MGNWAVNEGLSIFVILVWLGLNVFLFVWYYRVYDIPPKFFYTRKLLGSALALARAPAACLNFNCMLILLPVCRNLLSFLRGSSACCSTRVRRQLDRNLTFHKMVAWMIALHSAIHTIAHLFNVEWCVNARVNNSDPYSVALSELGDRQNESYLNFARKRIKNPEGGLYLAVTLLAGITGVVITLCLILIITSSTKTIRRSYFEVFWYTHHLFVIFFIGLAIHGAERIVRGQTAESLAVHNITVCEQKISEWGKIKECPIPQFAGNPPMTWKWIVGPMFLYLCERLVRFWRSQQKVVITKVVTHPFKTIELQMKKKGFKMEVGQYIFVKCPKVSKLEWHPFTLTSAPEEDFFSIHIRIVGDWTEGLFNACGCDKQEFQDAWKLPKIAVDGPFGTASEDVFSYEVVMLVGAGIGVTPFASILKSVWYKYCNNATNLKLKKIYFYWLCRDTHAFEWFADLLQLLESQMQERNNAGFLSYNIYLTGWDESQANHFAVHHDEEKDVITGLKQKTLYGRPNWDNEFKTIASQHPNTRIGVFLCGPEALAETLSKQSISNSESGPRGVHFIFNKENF
The target of test [19] is NADPH oxidase 4 (Homo sapiens) (UniProt Q9NPH5). In words: compounds shifting NOX4 Amplex Red fluorescence – cell-based, HEK293-NOX4, tetracycline-induced, NOX inhibitor project, primary screen (AID 1160). The note with it: HEK293-NOX4, Amplex Red H2O2 fluorescence, 45 min; higher = more signal, called active from +8 up or from −8 down.
NADPH oxidase 4 (Homo sapiens), sequence (Q9NPH5 whole entry, looked up): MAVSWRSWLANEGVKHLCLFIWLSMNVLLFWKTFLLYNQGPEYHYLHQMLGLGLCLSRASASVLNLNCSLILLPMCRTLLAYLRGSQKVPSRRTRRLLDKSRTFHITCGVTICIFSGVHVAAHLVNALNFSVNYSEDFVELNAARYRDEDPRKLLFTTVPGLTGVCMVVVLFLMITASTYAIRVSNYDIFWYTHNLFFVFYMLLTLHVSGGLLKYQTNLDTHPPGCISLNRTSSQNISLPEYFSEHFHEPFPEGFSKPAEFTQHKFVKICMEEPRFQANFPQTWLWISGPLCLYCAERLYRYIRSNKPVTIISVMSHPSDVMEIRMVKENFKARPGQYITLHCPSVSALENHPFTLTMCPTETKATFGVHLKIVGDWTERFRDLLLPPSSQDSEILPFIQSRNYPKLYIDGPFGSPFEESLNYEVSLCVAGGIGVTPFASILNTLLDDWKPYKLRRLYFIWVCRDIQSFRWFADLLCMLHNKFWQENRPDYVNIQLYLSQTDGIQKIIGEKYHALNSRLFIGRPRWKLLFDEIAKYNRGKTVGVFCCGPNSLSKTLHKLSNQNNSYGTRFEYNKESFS
In test [20] the target is NADPH oxidase 5 (Homo sapiens) (UniProt Q96PH1). In words: compounds shifting NOX5 Amplex Red fluorescence – cell-based, HEK293-NOX5, NOX inhibitor project, primary screen (AID 1161). The note with it: HEK293-NOX5, ionomycin, 45 min, higher = more signal.
NADPH oxidase 5 (Homo sapiens), sequence (Q96PH1 whole entry, looked up): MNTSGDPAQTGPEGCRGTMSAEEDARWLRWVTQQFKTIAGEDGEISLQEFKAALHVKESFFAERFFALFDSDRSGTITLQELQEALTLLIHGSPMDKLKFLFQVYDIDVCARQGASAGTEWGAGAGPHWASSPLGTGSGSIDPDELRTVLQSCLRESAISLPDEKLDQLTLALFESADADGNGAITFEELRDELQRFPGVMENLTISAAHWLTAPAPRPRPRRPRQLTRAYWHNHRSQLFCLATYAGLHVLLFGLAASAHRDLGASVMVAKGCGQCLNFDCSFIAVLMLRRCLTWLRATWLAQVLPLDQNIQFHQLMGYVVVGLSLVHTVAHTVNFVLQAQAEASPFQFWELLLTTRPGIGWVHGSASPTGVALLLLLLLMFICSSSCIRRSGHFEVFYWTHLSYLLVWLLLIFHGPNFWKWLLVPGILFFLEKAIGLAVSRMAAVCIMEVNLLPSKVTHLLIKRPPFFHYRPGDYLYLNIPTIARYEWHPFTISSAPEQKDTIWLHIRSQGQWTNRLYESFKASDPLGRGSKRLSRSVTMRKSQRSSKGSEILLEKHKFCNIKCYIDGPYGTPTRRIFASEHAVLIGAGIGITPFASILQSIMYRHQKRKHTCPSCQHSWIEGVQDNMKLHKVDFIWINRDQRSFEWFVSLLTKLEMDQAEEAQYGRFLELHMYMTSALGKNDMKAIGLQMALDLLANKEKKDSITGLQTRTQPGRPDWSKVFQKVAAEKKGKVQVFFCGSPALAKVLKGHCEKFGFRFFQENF

The source made the active and inactive calls. Unless noted, the rule behind the calls is not given here.

In the case of `CCN1C(=O)[C@H]2[C@H]3[C@H](O)[C@H](O)CC(=NO[C@H](C)c4cn([C@@H]5COC[C@H]5O)nn4)[C@@H]3CC[C@H]2C1=O`, the composite z-score in test [1] was 0.0122; in test [6], 0.079; in test [7] it was -0.0468; in test [8], 0.174; in test [9], 0.0806; in test [10], 0.0707. In addition, the composite z-score in test [12] was -0.322. Further, the z-score was 0.654 (inactive) in test [2]; -0.332 (inactive) in test [3]; 0.0013 (inactive) in test [4]; 0.446 (inactive) in test [5]; -0.712 (inactive) in test [11]; 2.21 (inactive) in test [13]. For the same molecule, the z-score in test [14] is 0.76 (inactive); in [15], 0.436 (inactive); in [16] it was 0.564 (inactive); in test [17], -0.582; in [18] it was 0.477 (inactive); in test [19] it was 0.226 (inactive). Further, in test [20], the z-score was 0.919.
Regarding `O=C1CCCC=C1C(O)c1ccc([N+](=O)[O-])cc1` (stereo not given), the composite z-score in test [1] is 0.042; in test [6] it was 0.0753; in test [7], -0.212; in [8], 0.911; in [9], 0.0183; in test [10], -0.676. The molecule further returned a composite z-score in test [12] of -0.217. The z-score is 1.18 (inactive) in [2]; 0.843 (inactive) in test [3]; -0.706 (inactive) in test [4]; 0.126 (inactive) in [5]; 0.134 (inactive) in test [11]; -0.487 (inactive) in [13]. In addition, the z-score in test [14] was -0.347 (inactive); in test [15], -0.324 (inactive); in test [16], -0.342 (inactive); in [17] it was 0.317; in test [18] it was 1.42 (inactive); in [19] it was 0.262 (inactive). For the same molecule, in test [20], the z-score was -0.56.
In the case of `COC(=O)C(C(=O)OC)C1CCCC(=O)C1` (stereo not given), the composite z-score was -0.155 in [1]; 0.402 in test [6]; -0.274 in [7]; 0.622 in test [8]; 1.42 in test [9]; 0.769 in test [10]. In [12], this molecule gave a composite z-score of -0.284. In addition, the z-score in test [2] is -0.509 (inactive); in test [3], -0.619 (inactive); in [4], -0.886 (inactive); in test [5], -0.0388 (inactive); in test [11] it was -1.06 (inactive); in test [13], 0.69 (inactive). Further, the z-score in [14] was -0.176 (inactive); in [15], 0.426 (inactive); in test [16], -0.29 (inactive); in test [17] it was 0.649; in test [18], -1.18 (inactive); in test [19], -1.61 (inactive). For the same molecule, the z-score in test [20] turned out to be 0.921.
Consider `COC(=O)CC=C[C@@H](C)[C@@H](C=NOC[C@@H](C)[C@H](OCc1ccccc1)C(C)C)NS(=O)(=O)c1ccc(C)cc1`, for which the composite z-score in test [1] is -0.122; in test [6], -0.784; in test [7], -0.29; in test [8], 0.331; in test [9], 0.0147; in test [10] it was 0.587. In test [12], this molecule gave a composite z-score of -0.0011. The z-score in [2] is -0.7 (inactive); in test [3], 0.904 (inactive); in [4], 2.87 (inactive); in [5], 0.447 (inactive); in test [11] it was -0.795 (inactive); in test [13], 2.91 (inactive). Further, the z-score in test [14] was 0.988 (inactive); in test [15], 1.2 (inactive); in test [16], 0.808 (inactive); in test [17] it was -0.222; in test [18] it was 0.787 (inactive); in [19], -0.183 (inactive). For the same molecule, the z-score in test [20] is -1.19.
